Measurements taken from PubChem BioAssay (NCATS).
Several values for one entry are separate records, joined by “and”; a condition that tells them apart may be missing. Equal values may be shown once. Records with an inconclusive call do not appear. Entries that show only a call come without a potency. Activity calls are given as the source filed them. Calls follow the shape of the dose curve; as a rule, active = well fitted inhibition curve with a large enough effect; inconclusive = small, poorly fitted or top-dose-only effect; inactive = no such curve, though single readings can be large or run the other way.

biological target: Cytochrome P450 2C9 (Homo sapiens) (UniProt P11712); assay: qHTS Assay for Inhibitors and Substrates of Cytochrome P450 2C9 (AID 883); conditions: recombinant CYP2C9, luciferin-H luminescence, 60 min; series mostly up to 57.1 µM; also: nearly all actives have a fitted effect of over 60% in size
Outline: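 10nM CYP2C9 + 100uM Luciferin-H (=KM), 25mM KPO4; cpd 10 min 37C; NADPH regen, 60 min 37C; stop/detect with P450 Glo-Buffer 20 min; luminescence. Norm. to 57uM sulphaphenazole as full inhibition.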
Potency is read from the fitted curve at half-maximal effect.

Sequence of Cytochrome P450 2C9 (Homo sapiens) (P11712 whole entry, looked up): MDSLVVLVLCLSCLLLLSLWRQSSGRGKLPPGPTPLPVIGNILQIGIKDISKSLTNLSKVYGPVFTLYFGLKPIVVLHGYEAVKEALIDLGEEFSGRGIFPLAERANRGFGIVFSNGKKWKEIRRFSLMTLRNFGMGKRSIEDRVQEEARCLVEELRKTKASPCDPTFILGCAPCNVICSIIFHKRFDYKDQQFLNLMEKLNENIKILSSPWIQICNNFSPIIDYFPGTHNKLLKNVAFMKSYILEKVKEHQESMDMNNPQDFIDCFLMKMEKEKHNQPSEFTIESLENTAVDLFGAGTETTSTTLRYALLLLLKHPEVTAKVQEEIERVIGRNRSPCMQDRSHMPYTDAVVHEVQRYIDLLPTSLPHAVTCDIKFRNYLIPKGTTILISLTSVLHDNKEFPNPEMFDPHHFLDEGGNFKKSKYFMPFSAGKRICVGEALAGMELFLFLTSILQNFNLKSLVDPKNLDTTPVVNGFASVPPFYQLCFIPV

SMILES	Potency
CCS(=O)(=O)Nc1cccc(C(=C2CCCCC2)c2cnc[nH]2)c1	631 nM (active)
O=C1C=CC(=O)C=C1	inactive
CN(N=O)c1ccc(O)c(O)c1	inactive
O=[N+]([O-])c1cc(O)c(O)c([N+](=O)[O-])c1	10 µM (active) and 794 nM (active)
CC(C)(C)c1cc(C=C(C#N)C#N)cc(C(C)(C)C)c1O	31.6 nM (active)
CCCN(CCC)C1Cc2cc(OC)c(OC)cc2C1	inactive
O=c1c2ccccc2[se]n1-c1ccccc1	1 µM (active) and 79.4 nM (active)
CCCN(CCC)CCc1c[nH]c2ccc(C(N)=O)cc12	inactive

biological target: Cytochrome P450 3A4 (Homo sapiens) (UniProt P08684); assay: qHTS Assay for Inhibitors and Substrates of Cytochrome P450 3A4 (AID 884); conditions: recombinant CYP3A4, Luciferin-PPXE luminescence; series mostly up to 57.1 µM; also: nearly all actives have a fitted effect of over 50% in size
Outline: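 20 nM human CYP3A4 with 25 uM Luciferin-PPXE (at KM) in 200 mM KPO4, preincubated 10 min with compound; NADPH regeneration started a 60 min RT reaction. Luciferin detected by luminescence, normalized to 57 uM ketoconazole as full inhibition.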

Sequence of Cytochrome P450 3A4 (Homo sapiens) (P08684 whole entry, looked up): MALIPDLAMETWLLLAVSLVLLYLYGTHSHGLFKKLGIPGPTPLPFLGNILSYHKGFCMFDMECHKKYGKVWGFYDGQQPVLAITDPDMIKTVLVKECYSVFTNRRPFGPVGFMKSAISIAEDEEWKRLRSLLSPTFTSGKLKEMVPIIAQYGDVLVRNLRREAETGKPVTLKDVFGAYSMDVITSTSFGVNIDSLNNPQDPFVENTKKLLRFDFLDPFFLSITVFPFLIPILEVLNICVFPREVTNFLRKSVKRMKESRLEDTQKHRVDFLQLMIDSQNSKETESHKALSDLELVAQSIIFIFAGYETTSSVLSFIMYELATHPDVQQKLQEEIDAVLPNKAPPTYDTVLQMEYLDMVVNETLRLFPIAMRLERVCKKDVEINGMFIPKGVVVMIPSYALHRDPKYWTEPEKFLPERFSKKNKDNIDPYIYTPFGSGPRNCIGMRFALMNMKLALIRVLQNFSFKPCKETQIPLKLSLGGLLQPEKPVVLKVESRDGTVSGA

SMILES	Potency
CCOC(=O)c1ccccc1C(=O)OCC	inactive
CCS(=O)(=O)Nc1cccc(C(=C2CCCCC2)c2cnc[nH]2)c1	0.316 µM (active)
CC(N)Cc1ccc(O)cc1 (stereo not given)	inactive
Nc1ccc(CCN2CCN(c3cccc(C(F)(F)F)c3)CC2)cc1	7.94 µM (active)
COc1ccc(OC)c(C(O)C(C)N)c1 (stereo not given)	inactive
CC(C)(C)c1cc(O)ccc1O	inactive
O=C1C=CC(=O)C=C1	inactive
C=CCC1(C(C)CCC)C(=O)N=C(S)NC1=O (stereo not given)	12.6 µM (active)
CN1C2CCC1CC(OC(c1ccccc1)c1ccccc1N)C2 (stereo not given)	inactive
CCC(=O)O[C@@](Cc1ccccc1)(c1ccccc1)[C@@H](C)CN(C)C	5.01 µM (active)
CN(N=O)c1ccc(O)c(O)c1	inactive
ClCC1CO1 (stereo not given)	inactive
[N-]=[N+]=CC(=O)OCC(N)C(=O)O (stereo not given)	inactive
COc1ccc2c(c1)/C(=C/c1cnc[nH]1)C(=O)N2	0.794 µM (active)
O=C1C=C2C=C[C@@H]3C[C@@]2(O1)[C@H]1CCCCN31	inactive
C[C@H]1CCC[C@H](O)CCCCCc2cc(O)cc(O)c2C(=O)O1	3.98 µM (active)

SMILES	Potency
C[N+]1(C)[C@@H]2CC[C@H]1CC(OC(=O)c1c[nH]c3ccccc13)C2 (stereo not given in full)	7.94 µM (active)
c1ccc2c(c1)[I+]c1ccccc1-2	3.16 µM (active)
O=C1CCO1	inactive
O=S1(=O)N(CCN2CC=C(c3c[nH]c4cc(F)ccc34)CC2)c2cccc3c2N1CCC3	5.01 µM (active)
CC(C)(C)c1cc(C=C(C#N)C#N)cc(C(C)(C)C)c1O	3.16 µM (active)
COc1ccc2[nH]cc(CCN)c2c1	inactive
O=Cc1ccco1	inactive
O=[N+]([O-])c1ccc(F)c([N+](=O)[O-])c1	inactive
S=C=S	inactive
O=c1c2ccccc2[se]n1-c1ccccc1	3.98 µM (active) and 25.1 µM (active)
CC1OC1P(=O)(O)O (stereo not given)	inactive
Cc1c2ccncc2c(C)c2c1[nH]c1ccccc12	158 nM (active) and 398 nM (active)
NNC(=O)c1ccc(O)cc1	5.01 µM (active)
COc1ccc2c(c1)c(CCN1CCOCC1)c(C)n2C(=O)c1cccc(Cl)c1Cl	3.16 µM (active)
Clc1ccc(Cl)cc1	inactive
CCCn1c(C)c(C(=O)c2ccc3ccccc3c2)c2ccccc21	inactive
